Compound activity deposited in PubChem BioAssay by National Center for Advancing Translational Sciences (NCATS).
Shown are actives, neighbours in structure and some others; about 7.9% of the full set was active somewhere.
FMDV inh: High Throughput Screening for Foot and Mouth Disease Virus Antivirals; FMDV antiviral cell-based qHTS; Potency, µM (titrated, usually from 57.9 µM), for inactives: at the highest dose activity change, negative = inhibition, hits mostly inhibitors; actives 1.2% (n = 410,000); AID 1159524, 2015; calls by dose curve; tested in HEK293T cells; further: read-out not given here; potency means the concentration at half of the fitted maximal effect; nearly all actives have a fitted effect of over 45% in size
HCMV inh: qHTS Assay for inhibitors of the human cytomegalovirus (HCMV) | HFF cells, HCMV-luciferase reporter, 72 h; stronger effect = lower value | activity change, negative = inhibition, % at 57.5 µM | actives 4.5% (n = 410,000) | AID 1259415, 2018; in the data active means activity change below about -60%; inconclusive means no clear call, values can overlap the other calls; inactive means above about -39%
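Screen run at 2 compound doses on HFFs infected with reporter HCMV, MOI 1 PFU/cell. Luciferase activity from cell lysates at 72 h post infection gave inhibition relative to buffer-only and Salinomycin wells.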
LASV entry inh: qHTS for Inhibitors of binding or entry into cells for Lassa Virus | actives 1.2% (n = 300,000) | AID 540256, 2011 | Potency, µM (titrated, usually from 37.9 µM), for the others: at the highest dose activity change, negative = inhibition, usual class: inhibitors | Lassa virus pseudotype entry inhibition, cell reporter; calls by dose curve; tested in HEK293 cells; further: potency means the concentration at half of the fitted maximal effect; nearly all actives have a fitted effect of over 50% in size
Marburg entry inh: qHTS for inhibitors of binding or entry into cells for Marburg Virus | actives 1.8% (n = 300,000) | AID 540276, 2011 | Marburg virus pseudotyped entry inhibition, cell reporter | Potency, µM (top dose mostly 37.8 µM), inactives show at the highest dose activity change, negative = inhibition, hits mostly inhibitors; calls by dose curve; tested in HEK293 cells; further: potency means the concentration at half of the fitted maximal effect
HCV inh: qHTS Assay for Inhibitors of Hepatitis C Virus (HCV); Potency, µM (doses to about 41.8 µM), inactives show at the highest dose activity change, negative = inhibition, actives largely listed as inhibitors; actives 3.4% (n = 340,000); Huh7.5.1 HCVcc-Cre infection, luciferase reporter, 44 h; active means well fitted inhibition curve with a large enough effect; inconclusive means small, poorly fitted or top-dose-only effect, or another doubt; inactive means no such curve, though single readings can be large or run the other way; further: potency means the concentration at half of the fitted maximal effect
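Compounds are dispensed onto cells plated 4 h earlier at 1,000 per well, with HCVcc-Cre virus (about 0.5 moi) added next. Following 44 h of culture, luminescent signal is measured for 15 sec after 15 min with substrate at room temperature.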
The depositor's hits bear a star; ? = inconclusive; / = not tested or not shown; [ ] = dose if it differs, or a comment. On the % scale 0 is the no-effect control and ±100 the full control effect.

SMILES | FMDV inh | HCMV inh | LASV entry inh | Marburg entry inh | HCV inh
COc1ccccc1C(=O)Nc1ccc(-c2cc(C(F)(F)F)nn2-c2ccccc2)cc1 | ? | -61* | -27%[46.1 µM] | ? | /
Cc1c(Cl)cccc1-n1c(SCC(=O)NCc2ccccc2Cl)nnc1-c1ccncc1 | -25% | -102* | 15% | -17% | -13%
COc1cc(/C=C2\COC/C(=C\c3ccc(O)c(OC)c3)C2=O)ccc1O | 18µM* | -99* | ? | ? | 11µM*
O=c1cc(-c2ccccc2[N+](=O)[O-])oc2ccccc12 | 27% | -66* | ? | ? | -25%
Cc1cn2c(=O)cc(COC(=O)COc3ccc(F)cc3)nc2s1 | -4% | -5 | 6%[46.1 µM] | / | /
COc1ccc(NC(=O)c2cccc(Oc3ccc([N+](=O)[O-])cc3Cl)c2)cc1 | -6% | -87* | ? | ? | ?
COc1ccc(NC(=O)c2nc(S(=O)(=O)Cc3cccc(C)c3)ncc2Cl)c(OC)c1 | 3.2µM* | -79* | / | / | ?
Cc1c(C(=O)OCCOc2ccccc2)[nH]c2c1C(=O)CCC2 | -63% | -79* | 7.9µM* | ? | 13µM*
COc1ccc(C2CC(=O)CCN2S(=O)(=O)c2ccc(F)cc2)cc1 (stereo not drawn) | / | -10 | / | / | /
Cc1cc(/C=N/n2cnnc2)c(C)n1-c1ccc(OCc2ccc(Cl)cc2Cl)cc1 | -46% | / | 7.1µM* | 8.9µM* | 5.6µM*
c1ccc(CC2CCN(C3=Nc4cccc5cccc3c45)CC2)cc1 | ? | / | -10% | 16µM* | 11µM*
CCN(CC(=O)Nc1ccc(NC(C)=O)cc1)C(=O)CSCC(=O)Nc1ccc(C)cc1 | 5% | 11 | 4%[46.1 µM] | 2% | 8%
C/C=C/COC(=O)c1[nH]c2c(c1C)C(=O)CC(c1ccc(N(C)C)cc1)C2 (stereo not drawn) | -21% | -15 | / | / | 5.6µM*
COc1cccc(-c2csc(N3CCN(C(=O)Nc4ccc(Cl)cc4)CC3)n2)c1 | ? | ? | / | / | 11µM*
Cc1cc(C)c(OCC(=O)N(Cc2cccc(F)c2)Cc2ccco2)c(C)c1 | -20% | -28 | -12%[46.1 µM] | ? | /
NC(=S)N/N=C1\CC(n2nnn(-c3cccc(Cl)c3)c2=S)C2COC1O2 (stereo not drawn) | -20% | -24 | -14% | ? | -3%
Cc1ccc(N2CCN(CC(O)COc3ccccc3)CC2)cc1 (stereo not drawn) | -8% | -18 | -3%[46.1 µM] | -2%[46.1 µM] | -9%
CCO[C@@H]1OC(C(=O)NCc2ccccc2)=C[C@H](c2ccc3c(c2)OCO3)[C@H]1CCCO | 3% | -9 | / | / | 14%
COCCNC(=O)CCc1c(C)n(C)c2cc(-c3cc(OC)c(OC)c(OC)c3)nn2c1=O | -2% | -24 | ? | / | /
Cn1c(=S)[nH]c2sc3c(c2c1=O)CCC(C(C)(C)C)C3 (stereo not drawn) | / | -95* | / | / | /
O=C(NCCc1ccc(Cl)cc1)Nc1ccc(Cl)cc1 | 17% | -39 | / | / | -2%
CCO[C@H]1OC(C(=O)NCc2nc3ccccc3[nH]2)=C[C@@H](c2csc3ccccc23)[C@@H]1CCCO | 0% | 33 | / | / | 1µM*
Cc1ccc(-c2nnc(Nc3cccc(O)c3)c3ccccc23)cc1S(=O)(=O)N1CCOCC1 | -48% | -61* | ? | / | /
Cc1cc(/C=N/n2cnnc2)c(C)n1-c1ccc(OCc2ccc(F)cc2)cc1 | / | -86* | ? | ? | 11µM*
CC(=O)N1CCc2cc(Br)cc(S(=O)(=O)NCCCN(C)Cc3ccccc3)c21 | 27% | ? | 4% | -24%[46.1 µM] | -22%
SMILES | FMDV inh | HCMV inh | LASV entry inh | Marburg entry inh | HCV inh
O=C(CSc1nnc(CNc2ccc(F)cc2)o1)N1c2ccccc2Sc2ccccc21 | ? | -37 | ? | ? | 10µM*
COc1ccc(C(=O)N(Cc2ccco2)Cc2cc3cc(C)ccc3[nH]c2=O)cc1OC | -30% | 30 | ? | -33% | ?
O=C(CSc1nc(=O)n(Cc2ccco2)c2c1CCC2)NCc1ccccc1Cl | 17% | -14 | 2%[46.1 µM] | / | /
CC(C)(C)c1ccc(-c2csc(NNC3=NCCCCC3)n2)cc1 | 29% | -5 | ? | ? | 25µM*
CCCNC(=O)NCCC12CC3CC(CC(C3)C1)C2 | 20% | -26 | 2.5µM* | 0%[46.1 µM] | 11%
COc1ccc(CN2C(=O)C(n3ccc4ccccc43)c3cc(OC(F)(F)F)ccc32)cc1 (stereo not drawn) | / | -91* | / | / | /
CC(C)CNC(=O)COc1ccc(Sc2ccc(OCC(=O)NCC(C)C)cc2)cc1 | ? | ? | ? | 13% | ?
CCOc1ccc(C2C(=O)N(C3CCCCCC3)CC(=O)N2CCc2ccccc2)cc1OC (stereo not drawn) | -20% | ? | -26%[46.1 µM] | / | /
COc1ccc(CNC(=O)O[C@H]2CC[C@@]34CCCN3C(=O)CCC[C@H]4[C@H]2Cc2ccccc2)cc1 | / | 7 | / | / | /
CN(c1ccc(OCCOc2ccccc2Cl)cc1)S(=O)(=O)c1ccccc1 | -18% | -34 | ? | ? | ?
CC(=O)N1N=C(c2cccc(NS(=O)(=O)c3ccc(C)cc3)c2)CC1c1ccco1 (stereo not drawn) | -29% | -21 | ? | ? | 3.2µM*
CCOc1ccc(CCNC(=O)CS(=O)(=O)Cc2nc(-c3ccccc3F)oc2C)cc1 | -28% | -66* | 1%[46.1 µM] | ? | 10µM*
Nc1cc2c3c(cccc3c1)C(=O)N(CCN1CCCC1)C2=O | 0% | -96* | ? | 6.3µM* | 10µM*
COc1ccc(CCn2c(=N)c(C(=O)NCCN3CCOCC3)cc3c(=O)n4cccc(C)c4nc32)cc1OC | -21% | -95* | / | / | ?
Cc1ccc(-c2nnc(Nc3ccccc3)c3ccccc23)cc1S(=O)(=O)N1CCOCC1 | ? | -1 | -14%[46.1 µM] | / | /
COc1ccc(-c2cc3nc4n(c(=O)c3s2)CCCCC4)cc1 | -9% | 31 | 4%[46.1 µM] | ? | ?
COc1ccccc1C1CN(Cc2cccn2-c2ncccn2)Cc2ccccc2O1 (stereo not drawn) | -19% | / | / | / | /
CCCCn1c(N)c(N(CCC(C)C)C(=O)COC(=O)Cc2ccc(Cl)cc2)c(=O)[nH]c1=O | -28% | -10 | ? | 13µM* | -15%
O=C(NCc1ccc(F)cc1)[C@@H]1[C@@H](CO)[C@@H]2Cn3c(cccc3=O)[C@H]1N2CC1CCCC1 | / | -2 | / | / | /
Cc1ccc2cc(C3CC(c4ccco4)=NN3S(=O)(=O)c3ccccc3)c(Cl)nc2c1 (stereo not drawn) | -11% | -80* | 16µM* | 2.6µM* | -3%
COc1ccccc1C/C(N)=N/OC(=O)c1ccco1 | -18% | 25 | / | / | -25%
O=C(Nc1cccc(NC(=O)c2ccccc2Cl)c1)c1ccc([N+](=O)[O-])o1 | -21% | -98* | ? | ? | 10µM*
Nc1c(C(=O)NCc2ccc3c(c2)OCO3)c2nc3ccccc3nc2n1CCCN1CCOCC1 | / | -19 | ? | ? | ?
